# Measured values as given in PubChem BioAssay (EPA / NIEHS).
# Inconclusive results are not listed. Some structures have more than one record in an assay (separate samples or runs), and their calls can disagree. The source made the active and inactive calls. How the source made its calls: active means hit-call score of the fitted dose curve at least 0.9, where 1 is the maximum; inconclusive means response in the unintended direction; inactive means score below 0.9.
# Tests used:
# [1] = STM_H9_NormalizedViability: Cytotoxicity Assessment at 120 hours in the Stemina devTOX quickPredict H9 human embryonic stem cell (hESC)-based Assay (AID 2283784)
# Method in brief: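 Undifferentiated H9 hESCs kept pluripotent were exposed to compound, with media and chemical replaced every 24h. CellTiter-Fluor protease-substrate fluorescence was background-corrected and normalized per plate to the 0.1% DMSO vehicle; signal loss indicates reduced viability.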
# [2] = tested on: turtle Androgen Receptor (AR), gene 101947425; test: ATG_trAR_XSP1: Attagene TRANS-FACTORIAL Multi-Species (XSP1) HepG2 Assay for turtle Androgen Receptor (AR) (AID 2283786)
# Method in brief: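 HepG2 cells transiently transfected with a turtle AR–GAL4 chimera and GAL4-UAS reporter, co-treated with 3 nM 6-alpha-fluorotestosterone for partial stimulation. Reporter mRNA is quantified at 24 h by RT-PCR and capillary electrophoresis, gain-of-signal versus DMSO.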
# [3] = ACEA_ER_AUC_viability: ACEA Biosciences xCELLigence Real-Time Cell Analysis on Estrogen Receptor Agonism for Viability (AID 2283782);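 further: continuous compound exposure with impedance area under curve over 80 h; hit means loss of impedance signal meaning reduced cell growth or viability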
# Method in brief: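 T47D cells preconditioned in phenol red-free RPMI with charcoal-stripped FBS, then dosed with 8-point 1:4 series from 100 uM (up to 0.5% DMSO). Impedance monitored up to ~80 h; area-under-curve loss versus DMSO taken as viability.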
# AR (gene 367) [4] = target: AR (gene 367) (UniProt P10275); test: ACEA_AR_antagonist_80hr: ACEA Biosciences xCELLigence Real-Time Cell Analysis on Androgen Receptor Antagonism for Proliferation (AID 2283787);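 further: 22Rv1 human prostate cancer cells with growth followed by electrical impedance; hits lower the impedance growth signal relative to DMSO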
# Method in brief: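 22Rv1 cells in assay medium, growth tracked by electrical impedance; compounds eight-point 1:4 dilutions from 100 uM final, duplicate plates. Endpoint at 80 h; loss of signal versus DMSO.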
# AR (gene 367) [5] = target: AR (gene 367) (UniProt P10275); test: ACEA_AR_agonist_80hr: ACEA Biosciences xCELLigence Real-Time Cell Analysis on Androgen Receptor Agonism for Proliferation (AID 2283783);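 further: hits increase impedance growth signal above DMSO baseline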
# Method in brief: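 Proliferation of 22Rv1 prostate cancer cells tracked by electrical impedance, endpoint taken at 80 hours after dosing. Eight-point 1:4 dilutions from 100 uM maximum final, duplicate; testosterone and MG132 as positive controls, assay media as negative.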
# Sequence of AR (gene 367) (P10275 whole entry, looked up): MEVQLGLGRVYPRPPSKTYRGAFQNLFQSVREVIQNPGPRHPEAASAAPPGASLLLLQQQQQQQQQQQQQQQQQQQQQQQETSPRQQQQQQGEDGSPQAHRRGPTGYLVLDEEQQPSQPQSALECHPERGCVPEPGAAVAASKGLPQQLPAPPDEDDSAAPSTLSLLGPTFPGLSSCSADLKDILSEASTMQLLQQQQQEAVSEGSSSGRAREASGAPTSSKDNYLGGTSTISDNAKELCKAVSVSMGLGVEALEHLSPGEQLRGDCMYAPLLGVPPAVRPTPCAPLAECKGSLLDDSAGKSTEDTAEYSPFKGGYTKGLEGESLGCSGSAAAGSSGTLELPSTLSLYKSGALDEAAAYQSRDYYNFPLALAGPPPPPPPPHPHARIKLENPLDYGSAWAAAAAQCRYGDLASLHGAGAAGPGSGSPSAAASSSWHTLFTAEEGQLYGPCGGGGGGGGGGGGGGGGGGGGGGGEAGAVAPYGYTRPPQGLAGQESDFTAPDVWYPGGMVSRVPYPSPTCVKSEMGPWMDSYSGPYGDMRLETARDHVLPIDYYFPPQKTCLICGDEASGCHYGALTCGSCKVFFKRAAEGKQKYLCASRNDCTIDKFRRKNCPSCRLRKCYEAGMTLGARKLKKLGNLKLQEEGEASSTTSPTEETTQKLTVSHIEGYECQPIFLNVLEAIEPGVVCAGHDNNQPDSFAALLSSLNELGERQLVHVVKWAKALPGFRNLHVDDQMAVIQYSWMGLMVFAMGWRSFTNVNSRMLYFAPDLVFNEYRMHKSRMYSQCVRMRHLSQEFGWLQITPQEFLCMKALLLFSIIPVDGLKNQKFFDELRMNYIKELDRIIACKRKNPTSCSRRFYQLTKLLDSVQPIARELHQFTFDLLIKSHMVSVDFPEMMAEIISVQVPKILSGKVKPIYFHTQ
smiles,measurement,setting,value
Oc1ccc(C(c2ccc(O)cc2)(C(F)(F)F)C(F)(F)F)cc1,outcome,[1],inactive
Clc1ccc(C(c2ccccc2Cl)C(Cl)(Cl)Cl)cc1 (centres undefined),AC50,[1],88.7 µM (active)
C[C@]12CCC(=O)C=C1CC[C@@H]1[C@@H]2CC[C@]2(C)C(=O)CC[C@@H]12,AC50,[2],0.658 µM (active)
C[C@]12CCC(=O)C=C1CC[C@@H]1[C@@H]2CC[C@@]2(C)[C@H]1CC[C@]2(C)O,AC50,[2],0.0018 µM (active)
CC1=C2C[C@H]3[C@@H](CC=C4C[C@@H](O)CC[C@@]43C)[C@@H]2CC[C@]12O[C@@H]1C[C@H](C)CN[C@H]1[C@H]2C,outcome,[3],inactive
same,outcome,[1],inactive
same,AC50,AR (gene 367) [4],80.8 µM (active)
c1cc2ccc3cccc4ccc(c1)c2c34,outcome,[3],inactive
same,AC50,AR (gene 367) [4],25.5 µM (active)
Cc1ccccc1CO[C@@H]1C[C@@]2(C(C)C)CC[C@]1(C)O2,AC50,[3],74.9 µM (active)
same,outcome,AR (gene 367) [5],inactive
same,AC50,AR (gene 367) [4],76.6 µM (active)
CCNc1nc(NC(C)C)nc(SC)n1,outcome,AR (gene 367) [5],inactive
same,outcome,[1],inactive
same,outcome,AR (gene 367) [4],inactive
CCSC(=O)N(CC)C1CCCCC1,outcome,[3],inactive
same,outcome,[1],inactive
O=C(O)C(F)(F)C(F)(F)C(F)(F)C(F)(F)C(F)(F)C(F)(F)C(F)(F)C(F)(F)F,AC50,[3],122 µM (active)
same,outcome,[3],inactive
C1CC2OC2CC1C1CO1 (centres undefined),AC50,[1],74.5 µM (active)
O=NN(c1ccccc1)c1ccccc1,outcome,[1],inactive
C=CC(=O)NCNC(=O)C=C,outcome,AR (gene 367) [5],inactive
same,AC50,[1],50 µM (active)
same,outcome,AR (gene 367) [4],inactive
Oc1c(Cl)c(Cl)c(Cl)c(Cl)c1Cl,AC50,[3],77.9 µM (active)
same,outcome,[3],inactive
CCOC(=O)C(O)(c1ccc(Cl)cc1)c1ccc(Cl)cc1,AC50,[3],81.3 µM (active)
same,outcome,AR (gene 367) [5],inactive
same,AC50,AR (gene 367) [4],19.2 µM (active)
